AHR act: activators of human aryl hydrocarbon receptor; AHR-responsive luciferase reporter cells, luminescence; activation, % at 5 µM; 320,000 tested, 2.5% active; AID 2796; in the data active = activation above about 47%;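 also: 0% = vehicle wells and 100% = reference agonist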
Target sequence (P35869 whole entry, looked up): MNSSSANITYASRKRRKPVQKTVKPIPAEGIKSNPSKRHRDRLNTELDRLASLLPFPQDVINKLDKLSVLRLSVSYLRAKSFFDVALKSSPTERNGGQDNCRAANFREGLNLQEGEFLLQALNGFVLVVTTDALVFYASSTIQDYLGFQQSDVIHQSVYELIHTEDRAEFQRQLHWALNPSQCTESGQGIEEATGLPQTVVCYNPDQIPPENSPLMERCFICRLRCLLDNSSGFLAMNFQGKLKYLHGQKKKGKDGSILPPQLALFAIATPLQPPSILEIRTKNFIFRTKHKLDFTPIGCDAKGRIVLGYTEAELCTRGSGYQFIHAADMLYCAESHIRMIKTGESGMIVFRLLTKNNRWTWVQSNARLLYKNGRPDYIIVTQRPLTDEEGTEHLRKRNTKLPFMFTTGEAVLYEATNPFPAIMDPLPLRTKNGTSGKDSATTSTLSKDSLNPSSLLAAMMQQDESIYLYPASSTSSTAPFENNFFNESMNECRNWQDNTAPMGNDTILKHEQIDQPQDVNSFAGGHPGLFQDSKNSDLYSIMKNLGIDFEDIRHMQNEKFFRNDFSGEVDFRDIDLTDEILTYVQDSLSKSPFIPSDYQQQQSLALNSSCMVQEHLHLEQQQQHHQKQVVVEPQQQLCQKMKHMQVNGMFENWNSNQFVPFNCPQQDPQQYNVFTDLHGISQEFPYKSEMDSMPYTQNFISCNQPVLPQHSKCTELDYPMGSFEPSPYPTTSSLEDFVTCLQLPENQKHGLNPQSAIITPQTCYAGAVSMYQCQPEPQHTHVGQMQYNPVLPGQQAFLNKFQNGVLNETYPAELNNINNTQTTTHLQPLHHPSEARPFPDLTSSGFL
FXN GAA850 act: frataxin GAA850 promoter activation; 360,000 tested, 0.56% active; AID 540364; HEK293 lucGAA850 FXN promoter luciferase reporter, 24 h; percent of 10 µM SAHA response; activation, % at 6 µM;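 active = activation above the average of all compounds screened plus 3 SD, cutoff fixed separately per campaign, cut at about 7.5% in these data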;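 also: 0% = DMSO wells and 100% = 10 µM SAHA wells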
HSF1 inh: HSF1 inhibition | NIH3T3-HGL HSE-luciferase, MG132-induced, luminescence 8 h; stronger effect = lower value | activity change, negative = inhibition, % at 7.5 µM (by protocol) | 300,000 tested, 0.77% active | AID 2098;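 active = more than half of replicate wells show activity change below -50%, luminescence cut by over half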;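 also: luciferase reports HSF-1 transcriptional activity via heat shock element; 0% = median of DMSO wells and -100% = zero luminescence signal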
HSF1 activator: increases HSF-1 driven luciferase reporter signal. NIH3T3-HGL HSF-1 luciferase reporter, MG132, 8 h; 100% = twice DMSO control signal. activation, % at 9 µM. 300,000 tested, 1.7% active. AID 504408;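 active = mean replicate activation of at least 50% with a set share of replicates each reaching 50%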;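 also: 0% = median of the neutral control wells and 100% = twice that signal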
* marks the source's active call; other numbers are inactive results; / = no result shown. Compounds with a hit are over-represented: about 4.6% of the library has one in this group of screens.

SMILES	AHR act	FXN GAA850 act	HSF1 inh	HSF1 activator
COc1ccc(Br)cc1C(=O)Nc1ccc(O)cc1	42	1	2	-7
CC(C)c1ccc(NC(=O)CSc2nnc(CN3CCOCC3)n2C)cc1	1	1	-6	-7
COc1ccccc1CNc1ccc([N+](=O)[O-])cc1C	4	2	27	55*
COC(=O)c1c(C)[nH]c(C(=O)CC#N)c1C	1	2	-1	-14
COc1ccc(NC(=O)C(Sc2nnc(-c3ccncc3)n2-c2ccccc2C)c2ccccc2)cc1Cl (centres undefined)	6	-2	17	53*
O=C(c1cccn(Cc2ccc(Cl)c(Cl)c2)c1=O)N1CCOCC1	-1	-1	-2	8
Cc1[nH]c2ccccc2c1/C=N/NC(=O)CNC(=O)Cc1ccccc1	40	2	-7	22
COc1ccc(C2C(C(=O)Nc3cccc(OC)c3)c3ccccc3C(=O)N2C)cc1 (centres undefined)	16	2	2	21
O=C(c1cc(Br)c(Br)s1)N1CCN(c2ccccn2)CC1	-15	-1	3	15
c1ccc2c(Nc3nc(-c4ccncc4)nc4ccccc34)cccc2c1	51*	0	-87*	-90
Cc1ccc(C(=O)N/C(=C\c2cn(S(=O)(=O)N(C)C)c3ccccc23)C(=O)NCCN2CCOCC2)cc1	/	-2	9	36
O=C(Nc1cccc2ccccc12)OCc1cncs1	57*	4	21	38
CC(Sc1nnnn1C)C(=O)Nc1ccc(Oc2ccccc2)cc1 (centres undefined)	-1	0	-68*	-74
O=C(c1ccc2oc(CCCc3ccccc3)nc2c1)N1CCCC1	12	3	46	87*
Cc1cnc(NC(=O)CSc2nnc(C)n2N)s1	5	-1	0	-9
Cn1ncc(Cl)c1C(=O)Nc1ccc(CN2CCCCC2)cc1	76*	-2	-1	-15
Cc1cc(C(=O)CSc2nnc(-c3ccccc3)n2-c2ccccc2)c(C)n1-c1ncn[nH]1	1	0	0	-9
O=C(Nc1cc(Cl)ccc1-n1cncn1)c1cc(F)cc(F)c1	41	2	-1	12
COc1ccc2c(c1)CCc1c-2n[nH]c1C(=O)NCCC(C)C	-3	4	30	51*
Cc1cccc(N(Cc2cc(=O)[nH]c3ccccc23)C(=O)CCl)c1	7	-11	0	7
CCCc1c(C(=O)NNc2ccccc2OC)cnn1-c1ccccc1	-2	0	1	11
CCc1ccc2[nH]c(O)c(N=Nc3nc(-c4ccccc4)cs3)c2c1	63*	1	-89*	-91
CSc1ccc(/C=N\NC(=O)CNc2ccc(C)cc2)cc1	21	1	-8	-2
Cc1ccc(NC(=O)COC(=O)c2ccc3c(c2)OCO3)cc1S(=O)(=O)N1CCCCC1	-2	2	18	56*
Cc1cc(C)c(S(=O)(=O)N2CCOC23CCN(S(C)(=O)=O)CC3)c(C)c1	/	0	/	/
SMILES	AHR act	FXN GAA850 act	HSF1 inh	HSF1 activator
O=C(O)c1ccc(N/N=C/c2cn(Cc3ccc(F)cc3)c3ccccc23)cc1	-6	5	-69*	-74
O=C1OC(c2ccc(Br)cc2)=N/C1=C\N1CCCCC1	63*	4	32	45
CC(=O)Nc1ccc2nc(-c3ccncc3)[nH]c2c1	13	2	-14	-31
COc1ccc(NC(=O)COC(=O)Cc2coc3cc(OC)ccc23)c(OC)c1	1	-1	/	/
Cc1[nH]nc(N)c1N=Nc1ccc(Br)cc1	68*	/	2	20
COc1ccc(/C=C/C(=O)c2cc(Br)ccc2O)cc1OC	4	1	28	66*
COc1ccc(/C=C/c2cccc[n+]2C)c(O)c1	-4	0	-6	-13
Cc1ccnc(NC(=O)c2cc3ccccc3oc2=O)c1	8	5	26	67*
CCOc1ccc2c(c1)c(N=NC(N)=S)c(O)n2C	41	0	3	9
Cc1cc(C(=O)Nc2ccc(Cl)cc2)c(C)n1-c1ccccc1	-10	-13	-90*	-92
CN(c1ccccc1)S(=O)(=O)c1ccc(C(=O)N2CCCC(C(F)(F)F)C2)cc1 (centres undefined)	4	0	2	6
CNC(=O)NC(=S)NC(=O)c1ccccc1Cl	-1	2	-76*	-80
COc1ccc2nc(N3C(=O)/C(=C/c4ccccc4)NC3=S)sc2c1	17	0	3	4
CCn1nc(NC(=O)c2ccco2)c2cc3cc(C)ccc3nc21	53*	2	0	1
CCC(=O)c1ccc(/C=C/c2nc3ccccc3n2C)o1	-1	5	20	19
COc1ccc(CCn2c(NCc3ccco3)nc3c2c(=O)[nH]c(=O)n3C)cc1	9	0	0	4
Cc1ccc(N=C2C(=O)Nc3ccccc32)cc1	4	-1	-4	15
Cc1csc2ncc(C(=O)NCc3ccc4c(c3)OCO4)c(=O)n12	78*	/	-2	4
COc1ccc(/C=C(/NC(=O)c2ccccc2)C(=O)N2CCCC2)cc1	1	-1	-5	12
CCOC(=O)C(C#N)C(Cc1ccccc1)c1ccco1 (centres undefined)	0	0	-2	1
O=C(CN(c1ccccc1)S(=O)(=O)c1ccccc1[N+](=O)[O-])Nc1cccnc1	5	0	-4	8
CC(=O)Oc1ccc(Oc2ccc(-c3noc(C)n3)cc2)cc1	1	1	5	24
NC(=O)C1CCN(C(=O)c2ccc([N+](=O)[O-])cc2NC(=O)c2cccs2)CC1	4	1	1	-5
Cc1coc2c(C)c3oc(=O)c(CCC(=O)N[C@@H](C)C(=O)N[C@@H](Cc4ccccc4)C(=O)O)c(C)c3cc12	0	-2	-3	-2
Nc1c(C(=O)c2ccccc2)sc2nsc(SCCN3CCOCC3)c12	-1	-1	24	60*
SMILES	AHR act	FXN GAA850 act	HSF1 inh	HSF1 activator
O=C(NCc1ccc(F)cc1)C1CCCN(c2cnccn2)C1 (centres undefined)	52*	0	2	16
Cc1ccc2c(COC(=O)c3n[nH]c4ccccc34)cc(=O)oc2c1	3	5	46	76*
CCOC(=O)C1CCN(C(=O)COc2cc(C)c(Br)cc2C)CC1	6	-2	-63*	-71
CCOC(=O)c1sc(N/N=C/c2cccc(C)c2)nc1C	98*	2	17	10
O=C(Nc1nc2c(F)cc(F)cc2s1)C1CC1	55*	3	7	31
Cc1ccc(Cl)c2sc(NC(=O)C3=COCCO3)nc12	58*	2	9	20
COc1cccc(/C=N/Nc2ccc([N+](=O)[O-])cn2)c1O	-1	-5	63	96*
COc1ccc(Cc2nnc(SCC(=O)Nc3ccc(N4CCOCC4)cc3)o2)cc1	0	-1	13	61*
Cc1ccccc1OCC(=O)NCCNC(=O)c1cccnc1	6	2	-24	-37
CC(C)c1ccc(C2=C(O)c3ccccc3C(=O)C2=O)cc1	54*	2	6	6
Cc1ccc2occ(C3N[C@H](C(=O)O)CS3)c(=O)c2c1 (some centres undefined)	11	1	5	31
CN(C(=O)COC(=O)c1ccccc1Cc1ccccc1)C1CCS(=O)(=O)C1 (centres undefined)	2	1	2	-15
Cc1cnc(NC(=O)COc2ccccc2)s1	-9	3	27	61*
CSc1nc2sc3c(c2c(=O)n1C)CCC(C)C3 (centres undefined)	56*	2	3	30
